Several values for one entry are separate records, joined by “and”; a condition that tells them apart may be missing. Equal entries are not always repeated. Results filed as inconclusive are left out. A call without a number means that no potency is given here. Where a structure was tested more than once in an assay, its records may differ in their call. Activity calls are given as the source filed them. The call rests on the fitted dose curve; in most records, active means well fitted activation curve with a large enough effect in the repeat runs; inconclusive means weak or mixed curves; inactive means no such curve, though single readings can be large or run the other way.

Experimental findings from PubChem BioAssay (Tox21) are described below.
Potency means the concentration at half of the fitted maximal effect.

Sequence of Nuclear receptor subfamily 1 group I member 3 (Homo sapiens) (Q14994 whole entry, looked up): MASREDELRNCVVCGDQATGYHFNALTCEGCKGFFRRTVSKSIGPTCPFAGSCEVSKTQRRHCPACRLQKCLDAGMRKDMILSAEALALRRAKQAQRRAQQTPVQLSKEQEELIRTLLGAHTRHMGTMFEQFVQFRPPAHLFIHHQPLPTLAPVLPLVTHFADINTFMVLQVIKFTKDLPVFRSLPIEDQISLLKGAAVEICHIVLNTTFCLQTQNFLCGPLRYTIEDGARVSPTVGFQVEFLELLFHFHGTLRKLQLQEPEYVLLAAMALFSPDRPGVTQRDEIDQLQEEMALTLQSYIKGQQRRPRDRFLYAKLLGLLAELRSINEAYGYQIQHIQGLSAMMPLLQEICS

The target of this assay is Nuclear receptor subfamily 1 group I member 3 (Homo sapiens) (UniProt Q14994). Kind of assay: qHTS assay to identify small molecule agonists of the constitutive androstane receptor (CAR) signaling pathway (AID 1224839). Further: nearly all actives have a fitted effect of over 15% in size.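 On activation: HepG2 cells stably carrying human CAR and a CYP2B6 luciferase reporter.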 Conditions: HepG2 hCAR CYP2B6-luciferase, agonist mode, 24 h; series mostly up to 92.4 µM; activation: at the top concentration. The text has this:
National Center for Advancing Translational Sciences [NCATS] NIH Chemical Genomics Center [NCGC] U.S. Environmental Protection Agency [EPA] National Institutes of Environmental Health Sciences [NIEHS] National Toxicology Program [NTP] Assay overview: The constitutive androstane receptor (CAR) is a nuclear receptor which regulates multiple drug metabolizing enzymes (DMEs) and transporters. Activating CAR will generally increase the transcription and subsequent translation of CYP2B6 and CYP3A4. These two DMEs represent about 50% of the drug metabolizing potential in the body. […] Recently, there have also been studies performed indicating CARs role in energy metabolism and cancer therapy. Therefore, inducing CARs activity could have a potential effect on diabetes and cancer. Identifying environmental toxins and compounds which modulate CAR, through the use of the Tox21 10K compound collection, will be an important step in determining the toxicity and potential therapeutic effects these factors will have on the human body.
Assay Protocol Summary: A double-stable (hCAR and CYP2B6-2.2kb) transfected cell line, derived from human hepatoma (HepG2) cells, was utilized for the duration of the quantitative high-throughput screens. The HepG2-CYP2B6-hCAR cells suspended in DMEM culture medium supplemented with 10% FBS, 5 ug/mL blasticidin, 0.5 mg/mL geneticin, 100 U/mL penicillin and 100 ug/mL streptomycin were dispensed at 2500 cells/4 uL/well in 1536-well white solid bottom plates using a Multidrop Combi. After the assay plates were incubated at 37 C/5% CO2 for 4 hrs, 23 nL of compounds at 15 concentrations (from 5-48 columns) or positive control (from 1 to 4 columns) were transferred to the assay plates using a Pintool station. One uL of PK11195, was added using a Flying Reagent Dispenser to generate a final concentration of 0.75 uM PK11195 inside each well. After a 24 hr incubation period at 37 C/5% CO2, four uL of ONE-Glo reagent was added into the assay plates using a Flying Reagent Dispenser. After a 30 min incubation period at room temperature, the luminescence intensity in the assay plates was measured using a ViewLux plate reader.
For orientation: In qHTS, concentration-response curves come from the screen itself.
For `C=C1C[C@H]2[C@@H]3C=C(C)C4=CC(=O)CC[C@]4(C)[C@H]3CC[C@]2(C)[C@@]1(OC(C)=O)C(C)=O`, the “activation” value is -3.06% [at 42.5 µM] (inactive).

In the case of `C[C@]12CC[C@@H]3c4ccc(O)cc4CC[C@H]3[C@@H]1CC[C@@H]2O`, the Potency was 9.67 µM (active) and 10.9 µM (active).

As to `C/C=C/C(=O)N(CC)c1ccccc1C`, the Potency is 27.3 µM (active).

For `Cc1ccc(C(C)(C)C)c(O)c1`, the Potency result is “inactive”.

As to `C=C[C@@]1(C)CC(=O)[C@]2(O)[C@@]3(C)[C@@H](O)CCC(C)(C)[C@@H]3[C@H](O)[C@H](OC(C)=O)[C@@]2(C)O1`, the Potency result was “inactive”.

`CCCCCCCCCCC(CO)CCCCCCCC` (stereo not given): the Potency entry was “inactive”.

Regarding `Nc1ccc(O)c(N)c1`, the Potency result is “inactive”.

Turning to `C=CN1CCCC1=O`, the Potency result was “inactive”.

In the case of `CC(=O)Oc1c(C)c(C)c2c(c1C)CC[C@@](C)(CCC[C@H](C)CCC[C@H](C)CCCC(C)C)O2`, the Potency result was “inactive”.

Regarding `O=C(O)COCCN1CCN(C(c2ccccc2)c2ccc(Cl)cc2)CC1` (stereo not given), the Potency entry was “inactive”.

Consider `OC[C@H]1O[C@@H]2O[C@H]3[C@H](O)[C@@H](O)[C@@H](O[C@H]4[C@H](O)[C@@H](O)[C@@H](O[C@H]5[C@H](O)[C@@H](O)[C@@H](O[C@H]6[C@H](O)[C@@H](O)[C@@H](O[C@H]7[C@H](O)[C@@H](O)[C@@H](O[C@H]1[C@H](O)[C@H]2O)O[C@@H]7CO)O[C@@H]6CO)O[C@@H]5CO)O[C@@H]4CO)O[C@@H]3CO`, for which the Potency entry is “inactive”.

As for `CCC(Cc1c(I)cc(I)c(N)c1I)C(=O)O` (stereo not given), the Potency is 47 µM (active).

In the case of `COC(=O)C(C)Oc1ccc(Oc2ncc(C(F)(F)F)cc2Cl)cc1` (stereo not given), the Potency entry was “inactive”.

As to `COc1ccc2nc(N)sc2c1`, the Potency is 54.5 µM (active) and 27.3 µM (active).

As for `Cc1ccc(C)c(O)c1`, the Potency result was “inactive”.

On to `CC1(C)C(C=C(Cl)Cl)C1C(=O)OCc1cccc(Oc2ccccc2)c1` (stereo not given), for which the Potency is 6.81 µM (active) and 6.11 µM (active).

`c1ccc2cc3ccccc3cc2c1`: the Potency is 19.9 µM (active) and 21.7 µM (active).

Regarding `COC(=O)c1ccc(C)cc1`, the Potency entry is “inactive”.

Turning to `C=CC(C)(O)CCC=C(C)C` (stereo not given), the Potency entry was “inactive”.

Take `O=C1OC2(c3ccccc31)c1cc(I)c(O)c(I)c1Oc1c2cc(I)c(O)c1I`: the Potency result was “inactive”.

For `c1ccc2ncccc2c1`, the Potency result is “inactive”.

On to `COc1ccc(-c2coc3cc(O)cc(O)c3c2=O)cc1`, for which the Potency is 15.5 µM (active) and 27.3 µM (active).

Take `CN(Cc1cnc2nc(N)nc(N)c2n1)c1ccc(C(=O)N[C@@H](CCC(=O)O)C(=O)O)cc1`: the Potency entry was “inactive”.

Regarding `O=S1(=O)CCCO1`, the Potency result is “inactive”.

For the compound `Clc1ccc(Sc2cc(Cl)c(Cl)cc2Cl)cc1`, the “activation” value was 12.7% (inactive).

Turning to `CC1(C)OC(=O)NC1=O`, the Potency result is “inactive”.

As to `c1ccc2c(c1)[nH]c1ccccc12`, the Potency is 60.1 µM (active).

With `Nc1cc([N+](=O)[O-])ccc1C(=O)O`, the Potency entry was “inactive”.

As for `CN(C)C`, the Potency result was “inactive”.

On to `C1COCCN1`, for which the Potency result is “inactive”.

For the compound `[Na+]`, the Potency result is “inactive”.

Turning to `CC/C=C\C/C=C\C/C=C\CCCCCCCC(=O)O`, the Potency entry was “inactive”.

On to `Cc1ccc([N+](=O)[O-])c(C)c1`, for which the Potency result is “inactive”.

Consider `CC(=O)Nc1ccc2c(c1)Cc1cc(NC(C)=O)ccc1-2`, for which the Potency entry is “inactive and 7.7 µM (active)”.

Turning to `CCCCCCCCCCCCO`, the Potency result is “inactive”.

On to `Cc1ccc2c(c1)C(=O)OC2=O`, for which the Potency result is “inactive”.

`C=C[Si](OCCOC)(OCCOC)OCCOC`: the Potency entry is “inactive”.

`Oc1c(Cl)ccc(Cl)c1Cl`: the Potency entry is “inactive”.

For the compound `O=C(O)c1ccc(O)cc1`, the Potency entry was “inactive”.

`Cc1ccc(C(C)(C)C)cc1`: the Potency result is “inactive”.
